“And” between values parts separate entries of the source, which are not always exact repeats. Equal values may be shown once. This is part of a sample that, as a whole, favours compounds with a hit. Of some 83,000 tested, about 20% had one in any assay.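 Method: cells in 96-well plates; compound added at one concentration; 48 h incubation; percent growth measured; values under 10 scored active.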 The source made the active and inactive calls.
Columns and labels:
Test in all cases: NCI-60 one-dose screen, 48 h (100 = growth as untreated, 0 = no growth, -100 = all killed)
Conditions in all cases: 10 µM unless noted
HCT-15 colon = test system: HCT-15 colon
HT29 colon = test system: HT29 colon
SNB-75 CNS = test system: SNB-75 CNS
SNB-19 CNS = test system: SNB-19 CNS
U251 CNS = test system: U251 CNS
PC-3 prostate = test system: PC-3 prostate
SK-MEL-5 melanoma = test system: SK-MEL-5 melanoma
UACC-62 melanoma = test system: UACC-62 melanoma
LOX IMVI melanoma = test system: LOX IMVI melanoma
SK-MEL-28 melanoma = test system: SK-MEL-28 melanoma

Measured: growth

CC(=NCc1ccccc1)c1ccc(O)cc1O
inactive: HCT-15 colon 101% | HT29 colon 104% | SNB-75 CNS 83.2% | SNB-19 CNS 103% | U251 CNS 101% | PC-3 prostate 81.7% | SK-MEL-5 melanoma 95% | UACC-62 melanoma 88.1% | LOX IMVI melanoma 94.1% | SK-MEL-28 melanoma 103%

O=C(O)c1ccccc1Cc1ccc(F)c2ccccc12
inactive: HCT-15 colon 108% and 99.4% | HT29 colon 116% and 107% | SNB-75 CNS 93.6% and 77.4% | SNB-19 CNS 101% and 104% | U251 CNS 115% and 104% | PC-3 prostate 120% and 90.7% | SK-MEL-5 melanoma 96.2% and 102% | UACC-62 melanoma 101% and 106% | LOX IMVI melanoma 100% and 98.9% | SK-MEL-28 melanoma 105%

CNC(=O)c1cc(Oc2ccc3nc(NC(=O)Nc4ccc(C(F)(F)F)cc4)sc3c2)ccn1
inactive: HCT-15 colon 54.2% | HT29 colon 78.4% | SNB-75 CNS 29.1% | SNB-19 CNS 79.3% | U251 CNS 22.4% | PC-3 prostate 58.8% | SK-MEL-5 melanoma 56.9% | UACC-62 melanoma 56% | LOX IMVI melanoma 48.1% | SK-MEL-28 melanoma 68.9%

CC[C@]1(O)CC2CN(CCc3c([nH]c4ccccc34)C(C(=O)OC)(c3cc4c(cc3OC)N(C=O)[C@H]3[C@@](O)(C(=O)OC)[C@H](OC(C)=O)[C@]5(CC)[C@@H]6C[C@@H]6CN6CC[C@]43[C@@H]65)C2)C1 (stereo not given in full)
active: HT29 colon -21.1% | U251 CNS 6.57% | SK-MEL-5 melanoma -49.4%
inactive: HCT-15 colon 15.5% | SNB-75 CNS 10.8% | SNB-19 CNS 37.5% | PC-3 prostate 17.9% | UACC-62 melanoma 37.2% | LOX IMVI melanoma 26.6% | SK-MEL-28 melanoma 69.5%

Cc1nc2sc(C(=O)Nc3cccc(Cl)c3C)c(N)c2cc1C(O)c1ccccc1 (stereo not given)
inactive: HCT-15 colon 12.3% | HT29 colon 11.8% | SNB-75 CNS 59.3% | SNB-19 CNS 34.7% | PC-3 prostate 19.6% | UACC-62 melanoma 21.4% | LOX IMVI melanoma 20.5% | SK-MEL-28 melanoma 53.9%
active: U251 CNS 9.59% | SK-MEL-5 melanoma -37.5%

Cc1cccc(Cc2cnc(NC(=O)CCCOc3ccc(Cl)cc3)s2)c1
inactive: HCT-15 colon 24.6% | HT29 colon 11.6% | SNB-75 CNS 21.3% | SNB-19 CNS 27.6% | U251 CNS 14% | PC-3 prostate 42.5% | SK-MEL-5 melanoma 30.7% | UACC-62 melanoma 32.4% | LOX IMVI melanoma 35.6% | SK-MEL-28 melanoma 58.4%

CCOC(=O)c1c(-c2ccc(OC)cc2)c(C#N)c2c(C#N)c(N)nn2c1N
active: HT29 colon 6.58%
inactive: HCT-15 colon 22.6% | SNB-75 CNS 43.4% | SNB-19 CNS 31.2% | U251 CNS 15.8% | PC-3 prostate 40% | SK-MEL-5 melanoma 19.3% | UACC-62 melanoma 13.1% | LOX IMVI melanoma 28.3% | SK-MEL-28 melanoma 44.8%

O=c1c(/C=C/c2ccco2)nnc2sc(Nc3ccc(Cl)cc3)nn12
inactive: HCT-15 colon 108% | HT29 colon 93.5% | SNB-75 CNS 79.9% | SNB-19 CNS 94.2% | U251 CNS 108% | PC-3 prostate 92.2% | SK-MEL-5 melanoma 93.5% | UACC-62 melanoma 92.4% | LOX IMVI melanoma 97.6% | SK-MEL-28 melanoma 108%

CCC(=C(c1ccc(OCCCN(C)C)cc1)c1ccc(OCCCN(C)C)cc1)c1ccc(Cl)cc1
active: HCT-15 colon -83.3% | HT29 colon -74.5% | SNB-75 CNS -96.6% | SNB-19 CNS -88.3% | U251 CNS -83.4% | PC-3 prostate -66.2% | SK-MEL-5 melanoma -96.3% | UACC-62 melanoma -80% | LOX IMVI melanoma -84.3% | SK-MEL-28 melanoma -89.8%

COc1ccc(-c2[nH]c3ccccc3c2-c2ccc(OC)cc2)cc1
inactive: HCT-15 colon 39.8% | HT29 colon 29.8% | SNB-75 CNS 31.5% | SNB-19 CNS 53.6% | U251 CNS 44% | PC-3 prostate 47.5% | SK-MEL-5 melanoma 58.1% | UACC-62 melanoma 56.7% | LOX IMVI melanoma 46.3% | SK-MEL-28 melanoma 51.4%

Cn1cc(-c2nonc2-c2cn(C)c3ccc(Br)cc23)c2ccccc21
active: HT29 colon 9.17% | SNB-75 CNS -0.37%
inactive: HCT-15 colon 26.1% | SNB-19 CNS 27.6% | U251 CNS 23.3% | PC-3 prostate 32% | SK-MEL-5 melanoma 37.2% | UACC-62 melanoma 21.8% | LOX IMVI melanoma 31.2% | SK-MEL-28 melanoma 55.9%

CC1=C2[C@@H](CC1)[C@]1(C)O[C@@](C(C)C)(C[C@H]1OC(=O)CO)[C@H]2OC(=O)C1CC1c1ccccc1 (stereo not given in full)
inactive: HCT-15 colon 96.8% | HT29 colon 75% | SNB-75 CNS 102% | SNB-19 CNS 88.5% | U251 CNS 79.6% | PC-3 prostate 62.6% | SK-MEL-5 melanoma 95% | UACC-62 melanoma 53.3% | LOX IMVI melanoma 77% | SK-MEL-28 melanoma 114%

CCOC(=O)C(=CCC(C)C)C(=O)OCC
inactive: HCT-15 colon 100% | HT29 colon 104% | SNB-75 CNS 93.1% | SNB-19 CNS 98.7% | U251 CNS 98.8% | PC-3 prostate 95.5% | SK-MEL-5 melanoma 103% | UACC-62 melanoma 93% | LOX IMVI melanoma 93.3% | SK-MEL-28 melanoma 107%

O=C1/C(=C/c2ccccc2[N+](=O)[O-])Cc2ccccc21
45.9% (inactive) and 4.22% (active): SK-MEL-28 melanoma
active: HCT-15 colon -56.9% and 5.02% | HT29 colon -44% and -37.1% | LOX IMVI melanoma -61.1% and 5.09%
inactive: SNB-75 CNS 40.8% and 43.5% | SNB-19 CNS 93.7% and 74.1% | U251 CNS 24.9% and 32.7% | PC-3 prostate 27.2% and 30.4% | SK-MEL-5 melanoma 47.2% and 69.5% | UACC-62 melanoma 29.5% and 25.5%

COc1ccc(Nc2ncnc3ccc(-c4cncc(NS(C)(=O)=O)c4)cc23)cc1Cl
inactive: HCT-15 colon 63.3% | HT29 colon 23.1% | SNB-75 CNS 26.7% | SNB-19 CNS 42.2% | U251 CNS 12% | PC-3 prostate 30% | UACC-62 melanoma 31.8% | LOX IMVI melanoma 15.7% | SK-MEL-28 melanoma 42.4%
active: SK-MEL-5 melanoma -60.5%

CCN1C(=O)/C(=c2\sc3n(c2=O)C2C(NN=3)N(CC)C(=O)N2CC)c2ccccc21 (stereo not given)
inactive: HCT-15 colon 19.3% | HT29 colon 13% | SNB-19 CNS 42% | U251 CNS 32.3% | PC-3 prostate 26.3% | SK-MEL-5 melanoma 12.7% | UACC-62 melanoma 32.9% | LOX IMVI melanoma 33% | SK-MEL-28 melanoma 54.2%
active: SNB-75 CNS 5.72%

CCCCn1c(C(=O)c2c[nH]c3ccccc23)n[nH]c1=S
inactive: HCT-15 colon 99% | HT29 colon 99.8% | SNB-75 CNS 81.2% | SNB-19 CNS 100% | U251 CNS 100% | PC-3 prostate 93.8% | SK-MEL-5 melanoma 99.9% | UACC-62 melanoma 81.7% | LOX IMVI melanoma 96.4% | SK-MEL-28 melanoma 117%

COc1cc(/C=C/C(=O)c2ccc(NC(=O)CSc3nnc(-c4cc(-c5ccccc5)nc5ccccc45)n3-c3ccccc3)cc2)cc(OC)c1OC
inactive: HCT-15 colon 65.9% | HT29 colon 54.7% | SNB-75 CNS 104% | SNB-19 CNS 95.1% | U251 CNS 94% | PC-3 prostate 81.6% | SK-MEL-5 melanoma 87% | UACC-62 melanoma 71.9% | LOX IMVI melanoma 89.4% | SK-MEL-28 melanoma 101%

O=C1OCC2=C1C(c1cccc([N+](=O)[O-])c1)c1cc3c(cc1N2CCO)CCC3 (stereo not given)
active: HCT-15 colon 9.41% | HT29 colon 3.43% | SK-MEL-5 melanoma 1.24%
inactive: SNB-75 CNS 41.9% | SNB-19 CNS 25% | U251 CNS 13.8% | PC-3 prostate 21.7% | UACC-62 melanoma 43.9% | LOX IMVI melanoma 20.5% | SK-MEL-28 melanoma 53.7%

O=C(Cc1ccc(F)cc1)c1ccccc1
inactive: HCT-15 colon 108% | HT29 colon 109% | SNB-75 CNS 100% | SNB-19 CNS 109% | U251 CNS 106% | PC-3 prostate 91.4% | SK-MEL-5 melanoma 110% | UACC-62 melanoma 106% | LOX IMVI melanoma 102% | SK-MEL-28 melanoma 114%

CN(C)CCCn1c2nc(=O)[nH]c(=O)c-2nc2cc(Cl)c(Cl)cc21
inactive: HCT-15 colon 87% | HT29 colon 20.9% | SNB-75 CNS 99.9% | SNB-19 CNS 100% | U251 CNS 55.2% | PC-3 prostate 60.2% | SK-MEL-5 melanoma 78.3% | UACC-62 melanoma 97.9% | LOX IMVI melanoma 41.2% | SK-MEL-28 melanoma 106%

O=C1C=CC(=O)N1c1ccc2ccccc2c1
-42.9% (active) and 32.6% (inactive): HT29 colon
inactive: HCT-15 colon 56.3% and 91.1% | SNB-75 CNS 88.9% and 105% | SNB-19 CNS 103% and 107% | U251 CNS 95.9% and 96.5% | PC-3 prostate 91% and 90% | SK-MEL-5 melanoma 106% and 102% | UACC-62 melanoma 98.8% and 93.6% | LOX IMVI melanoma 91.6% and 77.6% | SK-MEL-28 melanoma 110% and 116%

COc1cccc(C2C(C#N)=C(N)Oc3cc(OCCCCCC[P+](c4ccccc4)(c4ccccc4)c4ccccc4)ccc32)c1 (stereo not given)
active: HT29 colon -17.6% | SNB-75 CNS -71.3% | SNB-19 CNS -65.8% | U251 CNS -79.4% | PC-3 prostate -13.1% | SK-MEL-5 melanoma -97.5% | UACC-62 melanoma -66.8% | LOX IMVI melanoma -93.8% | SK-MEL-28 melanoma -77.1%
inactive: HCT-15 colon 62%

O=C(N=Nc1c(O)[nH]c2ccccc12)Nc1ccccc1Cl
inactive: HCT-15 colon 68.1% | HT29 colon 101% | SNB-75 CNS 82% | SNB-19 CNS 91.1% | U251 CNS 92.2% | PC-3 prostate 92.5% | SK-MEL-5 melanoma 87.6% | UACC-62 melanoma 78.8% | LOX IMVI melanoma 96.5% | SK-MEL-28 melanoma 105%

O=C1CCCCN1CCCCC#Cc1cccc(C#Cc2cccnc2)c1
inactive: HCT-15 colon 44.7% | HT29 colon 86.5% | SNB-75 CNS 79.5% | SNB-19 CNS 78.3% | U251 CNS 72.4% | PC-3 prostate 61.5% | SK-MEL-5 melanoma 62.6% | UACC-62 melanoma 36.3% | LOX IMVI melanoma 95.8% | SK-MEL-28 melanoma 107%

From PubChem BioAssay (NCI)
